# Experimental data as given in ChEMBL document CHEMBL1961873, “Compounds: GSK PKIS; Assays: Nanosyn kinase panel” (2012).
# Legend:
# [1] = biological target: Casein kinase I isoform gamma-2 (Homo sapiens) (UniProt P78368); details: at 1 µM
# [2] = biological target: Casein kinase I isoform gamma-3 (Homo sapiens) (UniProt Q9Y6M4); details: at 0.1 µM
# [3] = biological target: Casein kinase I isoform gamma-3 (Homo sapiens) (UniProt Q9Y6M4); details: at 1 µM
# [4] = biological target: Cyclin-dependent kinase 1 (Homo sapiens) (UniProt P06493); details: at 0.1 µM
# Cyclin-dependent kinase 1 (Homo sapiens), sequence (P06493 whole entry, looked up): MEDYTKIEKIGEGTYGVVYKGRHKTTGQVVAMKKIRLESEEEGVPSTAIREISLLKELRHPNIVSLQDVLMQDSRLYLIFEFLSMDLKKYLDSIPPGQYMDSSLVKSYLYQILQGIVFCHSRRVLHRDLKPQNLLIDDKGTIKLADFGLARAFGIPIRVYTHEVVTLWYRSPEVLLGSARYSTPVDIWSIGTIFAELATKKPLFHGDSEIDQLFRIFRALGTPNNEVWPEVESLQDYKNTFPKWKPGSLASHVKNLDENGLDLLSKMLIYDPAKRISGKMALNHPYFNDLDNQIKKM
# [5] = biological target: Cyclin-dependent kinase 1 (Homo sapiens) (UniProt P06493); details: at 1 µM
# [6] = biological target: Cyclin-dependent kinase 2 (Homo sapiens) (UniProt P24941); details: at 0.1 µM
# [7] = biological target: Cyclin-dependent kinase 2 (Homo sapiens) (UniProt P24941); details: at 1 µM
# [8] = biological target: Cyclin-dependent kinase 2 (Homo sapiens) (UniProt P24941); details: at 0.1 µM; remark: listed apart in the source
# [9] = biological target: Cyclin-dependent kinase 2 (Homo sapiens) (UniProt P24941); details: at 1 µM; remark: listed apart in the source
# [10] = biological target: CDK3/Cyclin E (Homo sapiens) (UniProt P24864+Q00526); details: at 0.1 µM;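 note: reported percentages are mean inhibition values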
# CDK3/Cyclin E (Homo sapiens), sequence (P24864 whole entry, looked up): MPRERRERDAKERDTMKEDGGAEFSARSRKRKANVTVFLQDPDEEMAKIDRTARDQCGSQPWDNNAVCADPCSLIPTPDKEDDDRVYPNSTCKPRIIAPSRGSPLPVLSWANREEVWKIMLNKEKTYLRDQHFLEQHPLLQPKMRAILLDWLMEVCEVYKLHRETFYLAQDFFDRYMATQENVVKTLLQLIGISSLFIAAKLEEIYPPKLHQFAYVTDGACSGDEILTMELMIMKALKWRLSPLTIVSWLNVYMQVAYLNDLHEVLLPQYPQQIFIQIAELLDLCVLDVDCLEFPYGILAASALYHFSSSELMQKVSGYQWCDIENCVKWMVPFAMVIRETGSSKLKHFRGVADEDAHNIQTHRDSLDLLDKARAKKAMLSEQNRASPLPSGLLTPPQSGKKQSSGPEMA
# CDK3/Cyclin E (Homo sapiens), sequence (Q00526 whole entry, looked up): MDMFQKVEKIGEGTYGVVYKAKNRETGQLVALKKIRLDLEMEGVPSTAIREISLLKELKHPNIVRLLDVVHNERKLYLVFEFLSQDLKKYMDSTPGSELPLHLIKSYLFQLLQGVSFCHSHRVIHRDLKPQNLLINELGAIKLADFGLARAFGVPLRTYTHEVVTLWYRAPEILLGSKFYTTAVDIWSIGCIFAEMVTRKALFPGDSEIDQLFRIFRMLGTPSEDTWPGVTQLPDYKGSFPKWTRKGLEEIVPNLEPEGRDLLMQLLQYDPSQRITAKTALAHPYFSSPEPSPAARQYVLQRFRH
# Casein kinase I isoform gamma-2 (Homo sapiens), sequence (P78368 whole entry, looked up, canonical isoform): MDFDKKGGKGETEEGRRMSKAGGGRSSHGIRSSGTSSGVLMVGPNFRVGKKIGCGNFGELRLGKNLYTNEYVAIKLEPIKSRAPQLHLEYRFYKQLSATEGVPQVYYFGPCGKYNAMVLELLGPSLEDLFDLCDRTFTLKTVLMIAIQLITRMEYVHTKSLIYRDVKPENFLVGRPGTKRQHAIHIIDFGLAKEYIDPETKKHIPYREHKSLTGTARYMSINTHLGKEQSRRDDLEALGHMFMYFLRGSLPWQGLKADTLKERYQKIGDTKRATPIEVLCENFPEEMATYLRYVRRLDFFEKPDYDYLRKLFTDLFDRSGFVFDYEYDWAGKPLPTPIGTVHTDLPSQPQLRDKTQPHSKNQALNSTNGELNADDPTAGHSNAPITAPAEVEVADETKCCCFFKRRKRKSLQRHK
# Casein kinase I isoform gamma-3 (Homo sapiens), sequence (Q9Y6M4 whole entry, looked up, canonical isoform): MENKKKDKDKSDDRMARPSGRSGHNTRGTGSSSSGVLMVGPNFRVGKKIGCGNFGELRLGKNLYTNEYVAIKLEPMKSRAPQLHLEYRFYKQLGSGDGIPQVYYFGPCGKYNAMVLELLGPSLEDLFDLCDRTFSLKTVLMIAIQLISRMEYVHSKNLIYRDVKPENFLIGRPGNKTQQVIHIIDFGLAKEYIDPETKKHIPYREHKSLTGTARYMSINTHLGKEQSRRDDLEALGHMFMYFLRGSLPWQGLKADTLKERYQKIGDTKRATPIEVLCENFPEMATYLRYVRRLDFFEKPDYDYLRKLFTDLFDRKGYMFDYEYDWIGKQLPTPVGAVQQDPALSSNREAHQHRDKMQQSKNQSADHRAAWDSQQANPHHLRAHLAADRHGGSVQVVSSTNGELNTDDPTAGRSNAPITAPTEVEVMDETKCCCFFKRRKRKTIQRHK
SMILES,inhibition [1],inhibition [2],inhibition [3],inhibition [4],inhibition [5],inhibition [6],inhibition [7],inhibition [8],inhibition [9],inhibition [10]
[O-][S+]1CCN(Cc2ccc(-c3ccc4ncnc(Nc5ccc(OCc6ccccc6)c(Cl)c5)c4c3)o2)CC1,1.66%,0.73%,4.22%,1.22%,1.4%,2.81%,2.09%,0.43%,1.73%,-1.53%
CN1CCN(C(=O)c2ccc(NC(=O)Nc3ccc(N(C)c4ccnc(Nc5ccc(CS(C)(=O)=O)cc5)n4)cc3)cc2)CC1,1.64%,1.17%,1.29%,2.37%,5.28%,4.51%,10.8%,0.96%,5.93%,-1.55%
O=C1Nc2ccccc2/C1=C/Nc1ccc2[nH]c(=O)[nH]c2c1,7.61%,3.84%,7.65%,1.63%,8.12%,2.91%,7.88%,3.74%,12.8%,5.68%
N#Cc1c(NC(=O)c2ccccc2F)sc2c1CCCC2,-1.07%,-2.12%,-0.42%,1.03%,1.65%,-0.45%,0.88%,-2.16%,-0.2%,-1.77%
FC(F)(F)c1ccc(-c2nn3ncccc3c2-c2ccnc(Nc3ccc4c(c3)OCCO4)n2)cc1,0.81%,0.18%,1.72%,5.01%,4.37%,1.49%,-1.87%,5.4%,5.36%,7.17%
Cc1ccc(C(=O)NC2CC2)cc1-c1ccc2[nH]ncc2c1,-3.39%,-2.17%,-1.12%,0.88%,2.1%,0.12%,4.69%,-1.68%,0.18%,-2.07%
COc1ccc2ncnc(Nc3ccc(OCc4ccccc4)cc3)c2c1,2.03%,-0.66%,1.41%,0.67%,1.75%,1.36%,-4.84%,0.4%,1.13%,1.69%
COc1cc2ncnc(Nc3ccc4c(cnn4Cc4ccccc4)c3)c2cc1OC,2.98%,0.8%,1.75%,2.61%,6.2%,4.41%,2.68%,6.35%,7.13%,-0.7%
CCCN1CCCC(c2ccc(Nc3nc(Nc4cc(F)ccc4C(N)=O)c4cc[nH]c4n3)c(OC)c2)C1 (stereo not given),78.6%,44.3%,83.5%,0.12%,2.76%,2.13%,10.8%,3.57%,8.67%,4.8%
NS(=O)(=O)c1cccc(Nc2cc(-c3ccc(F)cc3)n[nH]2)c1,4.87%,1.83%,4.57%,0.79%,9.28%,2.32%,11.1%,7.11%,28.4%,10.6%
Cc1ccc2c(-c3ccnc(Nc4cccc(C(F)(F)F)c4)n3)c(-c3ccccc3)nn2n1,12%,4.25%,24.8%,3.78%,3.79%,4.09%,3.14%,2.95%,7.4%,-1.21%
CCS(=O)(=O)c1ccc(OC)c(Nc2ncc(-c3cccc(OC)c3)o2)c1,3.73%,3.1%,5.62%,-0.89%,2.51%,1.38%,5.48%,2.62%,7.35%,0.48%
Nc1nccc(C#Cc2cncnc2Nc2ccc(OCc3cccc(F)c3)c(Cl)c2)n1,3.89%,3.42%,3.02%,0.61%,2.58%,1.73%,1.37%,3.74%,5.25%,1.09%
Cc1ccc(Nc2ccnc(Nc3cccc(C(N)=O)c3)n2)cc1O,0.87%,-2.96%,0.07%,-3.61%,1.29%,-0.93%,16.1%,-0.2%,7.62%,1.92%
Oc1cccc(-c2nc(-c3ccccc3)[nH]c2-c2ccncc2)c1,2.78%,2.62%,2.68%,0.66%,2.64%,1.15%,-1.31%,5.08%,6.33%,4.62%
NS(=O)(=O)c1ccc(N/N=C2\C(=O)Nc3ccc(Cl)cc32)cc1,3.33%,1.35%,3.48%,8.41%,42.5%,46.7%,102%,58.5%,80.5%,40.8%
CN(C)C(=O)O[C@H]1CN[C@H](C#Cc2cc3ncnc(Nc4ccc(OCc5cccc(F)c5)c(Cl)c4)c3s2)C1,1.66%,1.79%,0.71%,0.08%,-0.52%,1.13%,1.7%,3.08%,3.18%,0.39%

SMILES,inhibition [1],inhibition [2],inhibition [3],inhibition [4],inhibition [5],inhibition [6],inhibition [7],inhibition [8],inhibition [9],inhibition [10]
COC(=O)c1ccc2c(c1)C(=Cc1cc(Br)c(O)c(Br)c1)C(=O)N2,6.12%,3.75%,5.04%,1.54%,2.24%,8.07%,7.32%,2.47%,4.31%,-5.06%
COc1cccc(-n2ncc3c(N/N=C/c4ccc(C)cc4)ncnc32)c1,12%,6.01%,8.48%,4.4%,8.17%,5.82%,11%,2.46%,7.81%,-3.32%
c1ccc(Nc2ncc(-c3ccccc3)o2)cc1,5.31%,4.05%,4.99%,2.77%,4.54%,3.79%,10.5%,3.46%,12.3%,0.23%
CN(C)CCCn1c(-c2nonc2N)nc2cnccc21,4.54%,1.5%,3.26%,1.58%,2.19%,2.53%,-3.59%,4.53%,6.13%,4.24%
NS(=O)(=O)c1ccc(-c2cc3ccncc3cc2OCc2ccccc2)cc1,3.43%,1.53%,4.76%,-0.03%,0.11%,1.51%,2.11%,1.41%,1.57%,4.12%
Cc1ccc2c(c1)/C(=N/Nc1ccc(S(N)(=O)=O)cc1)C(=O)N2,0.86%,1.81%,-0.55%,3.51%,23.4%,27%,69.6%,35%,74.2%,14.9%
COC(=O)c1cncc(/C=C/c2c(C)cc(O)cc2C)c1,3.31%,2.67%,3.39%,0.78%,3.13%,2.61%,4.42%,3.33%,5.75%,1.45%
Cc1cc(-c2ccccn2)cc(C)c1/C=C/c1cncc(-c2nn[nH]n2)c1,6.46%,2.01%,4.69%,3.71%,5.82%,2.14%,2.77%,3.02%,7.32%,-2.85%
CS(=O)(=O)Nc1cccc(-c2ccc3c(NC(=O)C4CC4)n[nH]c3c2)c1,0.91%,0.37%,1.22%,1.04%,3.4%,1.58%,6.73%,1.31%,4.6%,2.08%
CN(C)c1cc2c(Nc3ccc4c(cnn4Cc4ccccc4)c3)ncnc2cn1,2.69%,1.93%,2.19%,0.49%,1.95%,1.76%,4.21%,2.18%,3.51%,0.35%
COc1cccc(-n2ncc3c(N/N=C/c4ccc(S(C)(=O)=O)cc4)ncnc32)c1,-0.73%,-4.22%,-2.43%,26.2%,64%,32.1%,68%,7.18%,41.6%,4.38%
Cc1cc(Cl)cc2c1NC(=O)C2=NNc1ccc(S(N)(=O)=O)cc1,1.54%,-0.43%,0.95%,1.08%,1.91%,1.27%,2.22%,1.42%,4.71%,3.25%
C[C@@H](Oc1cc(-n2cnc3ccc(OC[C@@H](O)CO)cc32)sc1C(N)=O)c1ccccc1Cl,-0.43%,-1.73%,1.34%,0.5%,3.21%,1.64%,2.63%,-2.32%,3.99%,1.36%
NS(=O)(=O)c1cccc(-c2cc3ccncc3cc2OCc2ccccc2)c1,4.41%,4.33%,2.71%,2.03%,2.22%,1.1%,3.16%,5.88%,6.78%,3.65%
O=C1Nc2ccc(-c3cccnc3)cc2C1=Cc1cc(Br)c(O)c(Br)c1,4.44%,3.31%,3.74%,-0.12%,1.23%,2.18%,1.15%,3.46%,5.04%,0.27%
Nc1ccc(C#Cc2cncnc2Nc2ccc(OCc3cccc(F)c3)c(Cl)c2)cc1,2.65%,2.45%,2.75%,1.11%,1.87%,1.4%,1.57%,2.14%,3.31%,-0.93%
